Shown are actives, neighbours in structure and some others; about 5.3% of the full set was active somewhere.
Tau fibril ThT = tau fibrillization inhibition (ThT binding) | P10636 | recombinant tau K18 P301L, heparin-induced fibrillization, ThT fluorescence | Potency, µM (series often up to 57.4 µM), hits mostly inhibitors | actives 2.1% (n = 270,000) | AID 1460; note: nearly all actives have a fitted effect of over 55% in size
Target sequence (P10636 561-689 P618L limits assumed): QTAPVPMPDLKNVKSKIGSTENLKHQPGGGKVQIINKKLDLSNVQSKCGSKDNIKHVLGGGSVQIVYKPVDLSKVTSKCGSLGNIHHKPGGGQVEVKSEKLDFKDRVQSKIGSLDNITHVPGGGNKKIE
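Heparin-induced (20 uM) aggregation of recombinant human K18 P301L tau, 15 uM unlabeled with 0.24 uM labeled, pH 7 acetate buffer, 6 hr at 37 C with compound. Fibrils quantified by 30 uM ThT fluorescence after 1 hr ambient incubation.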
FBPA coupling cs = inhibits coupling enzyme system, counter-screen for aldolase hits. coupling enzyme system counterscreen, AmpLite Red fluorescence. activity change, negative = inhibition, % at 58.2 µM, hits read low. actives 0.67% (n = 290,000); in the data active = activity change below about -30%
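Fluorescence at 525 nm excitation and 598 nm emission measured inhibition of the coupled detection system without aldolase. Compounds (at 57.5 uM final) were preincubated 10 min at room temperature with coupling enzyme reagent before a 20 min substrate/AmpLite Red step.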
Tau fluor cs = counter-screen for tau fibril formation inhibitors; tau K18 P301L (four-repeat tau fragment) Alexa594 fluorescence, heparin fibrillization; Potency, µM (series often up to 57.7 µM); actives 0.93% (n = 280,000); AID 1463; note: nearly all actives have a fitted effect of over 55% in size
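Human K18 P301L tau (15 uM unlabeled plus 0.24 uM Alexa 594-labeled, final) in 100 mM sodium acetate pH 7 was mixed with compound and 20 uM heparin and incubated 6 hr at 37 C.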
Sfp inh = Sfp phosphopantetheinyl transferase inhibition; Potency, µM, usual class: inhibitors; actives 3.5% (n = 310,000); AID 1490; Biochemical Sfp PPTase activity, qHTS;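 note: the enzyme is Sfp with the accession as filed and its product quenches rhodamine fluorescence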
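Compounds were incubated with enzyme (final 15 nM) for 15 min at room temperature before substrate addition started the reaction. Fluorescence at 525 nm excitation, 598 nm emission was recorded immediately and after 30 minutes.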
Tau fibril FP = inhibitors of human tau fibril formation; actives 0.39% (n = 280,000); K18 P301L tau heparin fibrillization, Alexa594 FP, 6 h; Potency, µM (doses to about 57.7 µM), most hits filed as inhibitors; note: nearly all actives have a fitted effect of over 55% in size
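Recombinant K18 P301L […], labeled with Alexa 594 at 0.24 uM over 15 uM unlabeled; heparin inducer 20 uM final; 37 C, 6 hr; FP endpoint.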
JMJD2E inh = blocks human JMJD2E demethylase activity | B2RXH2 | JMJD2E catalytic domain, FDH-coupled NADH fluorescence (FDH is formaldehyde dehydrogenase) | Potency, µM (highest dose often 57.1 µM), actives largely listed as inhibitors | actives 1.6% (n = 230,000); active = well fitted inhibition curve with a large enough effect, not every such curve was filed as active; inconclusive = small, poorly fitted or top-dose-only effect, or another doubt; inactive = no such curve, though single readings can be large or run the other way; note: nearly all actives have a fitted effect of over 50% in size
Target sequence (B2RXH2 1-337 limits assumed): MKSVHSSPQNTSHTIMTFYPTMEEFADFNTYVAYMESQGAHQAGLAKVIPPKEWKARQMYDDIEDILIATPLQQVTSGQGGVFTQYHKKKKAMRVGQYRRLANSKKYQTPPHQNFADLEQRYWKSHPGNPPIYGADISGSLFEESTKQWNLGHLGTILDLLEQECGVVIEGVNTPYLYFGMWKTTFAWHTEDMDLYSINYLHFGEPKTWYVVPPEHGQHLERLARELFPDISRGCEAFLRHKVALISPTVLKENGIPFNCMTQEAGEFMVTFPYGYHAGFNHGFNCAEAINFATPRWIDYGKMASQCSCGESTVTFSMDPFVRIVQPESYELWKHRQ
Of the large screens only hits and unclear results are named; the others gave an inactive call; ! = not confirmed by another sample; [ ] = remark or other dose. Unless noted, calls come from the whole dose curve; as a rule, active = well fitted curve in the direction sought with a large enough effect; inconclusive = small, poorly fitted or top-dose-only effect, or another doubt; inactive = no such curve, though single readings can be large; an effect the other way counts as inactive or inconclusive.

Brc1ccc(-c2ccc(/C=N/Nc3nc(N4CCOCC4)nc(N4CCOCC4)n3)o2)cc1	Tau fibril FP inconclusive, JMJD2E inh inconclusive
COc1ccccc1C(=O)NNC(=O)c1ccccc1	none (no result: Tau fibril ThT, Tau fluor cs, Tau fibril FP, JMJD2E inh)
COc1ccccc1CN1CCCC2(CCN(C(=O)c3ccncc3)CC2)C1	none (no result: Tau fibril ThT, Tau fluor cs, Tau fibril FP, JMJD2E inh)
CC(=O)Nc1cccc(NC(=O)c2cc(-c3cccnc3)nc3ccc(Br)cc23)c1	Tau fluor cs inconclusive, Tau fibril FP inconclusive (no result: FBPA coupling cs)
CC(C)N(C(=O)Nc1ccc2nccnc2c1)C(C)C	Tau fibril ThT inconclusive, FBPA coupling cs -39, JMJD2E inh inconclusive
COc1ccc(N=C2S/C(=C\c3ccc(N4CCOCC4)o3)C(=O)N2CCc2c[nH]c3ccccc23)cc1	Tau fibril ThT 14.1µM, Tau fluor cs inconclusive, Sfp inh 3.98µM
Cc1ccc(-c2ccc(CCC(=O)O)o2)cc1	Sfp inh 44.7µM, JMJD2E inh inconclusive
Cc1ccc(CNC(=O)CCc2nnc(Cc3ccc(-c4ccccc4)cc3)o2)o1	Sfp inh 22.4µM
CCCCCCN(C(=O)CCCCCN1C(=O)NC(c2ccc(-c3ccccc3)cc2)C(C(=O)OCc2ccccc2)=C1C)C(C)C(=O)NCCCC (centres undefined)	Tau fibril ThT inconclusive, JMJD2E inh 35.5µM!
Cc1ccccc1NCc1ccccc1O	FBPA coupling cs -32.9, Tau fluor cs inconclusive, Sfp inh inconclusive, Tau fibril FP inconclusive
Nc1c(O)ccc2c1C(=O)c1ccccc1C2=O	Tau fibril ThT 14µM, Tau fluor cs inconclusive, Tau fibril FP inconclusive
COc1ccc(-c2onc(C)c2C)cc1S(=O)(=O)N(C)Cc1ccccc1	Tau fluor cs inconclusive (no result: FBPA coupling cs, Sfp inh, JMJD2E inh)
S=c1[nH]c2ccc(Cl)cc2s1	Tau fibril ThT inconclusive, JMJD2E inh 7.9µM
Cc1onc(-c2ccccc2)c1C(=O)Nc1nnc(COc2ccc(Cl)cc2)s1	Tau fibril ThT inconclusive, Sfp inh 7.1µM, Tau fibril FP inconclusive, JMJD2E inh inconclusive
COc1ccc(-c2cnnc(N/N=C/c3ccc(O)c(O)c3)n2)cc1	Tau fibril ThT 2.5µM, Tau fluor cs inconclusive, Tau fibril FP inconclusive, JMJD2E inh 25µM
CC(=O)Nc1ccc(SCC(CC(C)C)N2CCN(C)CCC2=O)cc1 (centres undefined)	none (no result: Tau fibril ThT, Tau fluor cs, Tau fibril FP, JMJD2E inh)
COc1ccc(-c2nc(-c3ccccc3)c(-c3cc([N+](=O)[O-])ccc3C)[nH]2)cc1O	Tau fibril ThT inconclusive, Tau fluor cs 14µM[quencher]
C[C@@H](C[N+](C)(C)C)OC(N)=O	none (no result: Tau fibril ThT, Tau fluor cs, Tau fibril FP)
CC1=NN(c2ccccc2)C(=O)/C1=C\C=C\c1ccccc1	Tau fibril ThT 28µM, Tau fluor cs inconclusive, Tau fibril FP inconclusive
COc1ccc(NC(=S)Nn2cnnc2)cc1OC	Tau fibril ThT inconclusive, Sfp inh 20µM
COCCCNC(=O)CCc1nnc(Cc2ccc(-c3ccccc3)cc2)o1	none
O=[N+]([O-])c1ccc(N2CCN(CCOCCO)CC2)c([N+](=O)[O-])c1	JMJD2E inh 10µM
CC1(C)C(/C=C/C=C/C=C/C=C2\N(CCCCS(=O)(=O)O)c3ccc4ccccc4c3C2(C)C)=[N+](CCCCS(=O)(=O)[O-])c2ccc3ccccc3c21	Sfp inh 50.1µM (no result: Tau fibril ThT, FBPA coupling cs, Tau fluor cs, Tau fibril FP, JMJD2E inh)
CCOC(=O)C1CCN(Cc2ccccc2C(F)(F)F)CC1	JMJD2E inh inconclusive
Cc1ccc2cccc(OCC(=O)c3cc(C)n(Cc4ccco4)c3C)c2n1	Sfp inh 56µM
CC(=O)Nc1ccc2cc3ccc(NC(C)=O)cc3nc2c1	Tau fibril ThT 7.9µM, FBPA coupling cs -33, Tau fluor cs inconclusive, JMJD2E inh inconclusive
Cc1c(NC(=S)N/N=C\c2ccccc2O)c(=O)n(-c2ccccc2)n1C	JMJD2E inh inconclusive
CCCNC(=O)c1ccccc1NC(=O)c1ccccc1SC	none
Cc1cc(NN)nc(Cc2ccccc2)n1	Sfp inh 50µM (no result: Tau fibril ThT, Tau fluor cs, Tau fibril FP, JMJD2E inh)
COc1cccc(/C=C2\SC(=S)NC2=O)c1OS(=O)(=O)c1ccc(NC(C)=O)cc1	Tau fibril ThT inconclusive
Cc1ccc(N=Nc2c(N)nn3c(N)c(C#N)c(C)nc23)cc1	Tau fibril ThT 1.4µM, Tau fluor cs inconclusive
CC/C=C\C/C=C\C/C=C\C/C=C\C/C=C\C/C=C\CCC(=O)O[C@H](COCCCCCCCCCCCCCCCC)COP(=O)([O-])OCC[N+](C)(C)C	none

Bioassay records as filed in PubChem.
